# PubChem BioAssay (Tox21)
# Where “and” joins values, the source holds several entries; their conditions need not be identical. Identical values can stand only once. Calls of active or inactive are those of the source. Where a call stands in place of a potency, no number is given. Calls come from the whole dose curve; as a rule, active = well fitted curve in the direction sought with a large enough effect in the repeat runs; inconclusive = weak or mixed curves; inactive = flat fitted curve, though single readings scatter.
# Assay: qHTS assay to test for compound auto fluorescence at 460 nm (blue) in HepG2 cell free culture (AID 720685)
# Settings: Cell-free culture medium, blue autofluorescence 405/460 nm; series mostly up to 91.3 µM
# From the text: U.S. Tox21 Program National Center for Advancing Translational Sciences [NCATS] NIH Chemical Genomics Center [NCGC] U.S. Environmental Protection Agency [EPA] National Institutes of Environmental Health Sciences [NIEHS] National Toxicology Program [NTP] U.S. Food and Drug Administration [FDA] Tox21 Assay Overview: Compound auto fluorescence often interferes with screening of the compound library against various biological targets and signaling pathways. Some of these compounds may have fluorophoric properties. Such properties may interfere with the assay outputs resulting in false positives and/or negatives. To decrease such complications and ensure the compound activities are relevant in terms of biological response, the Tox21 10K compound library was screened for auto fluorescence. From the fluorophores used as reporter signals in our screening assays, the auto fluorescence equivalencies of compounds against three fluorophores have been evaluated: Triamterene, Fluorescein and Rose Bengal sodium for blue, green and red fluorescence, respectively. The fluorescence intensities were measured using Excitation/Emission wavelengths at 405/460nm, 485/535nm and 540/590nm for blue, green and red labels, respectively. This assay includes the blue fluorescence data.
# Tox21 Assay Protocol Summary: 5 uL of culture medium (MEM containing 10% FBS) per well was dispensed into black wall/clear bottom 1536-well plates using a Multidrop Combi Dispenser (ThermoFisher Scientific, Waltham, MA). After 23 nL compound or DMSO vehicle was transferred into assay plate by a pintool work station (Kalypsys, San Diego, CA), fluorescence intensities in the assay plates were measured by an Envision (PerkinElmer, Shelton, CT) plate reader using three labels for measuring blue, green and red fluorescence at […] 460, 535 and 590nm respectively.
# Potency is the fitted concentration of half-maximal effect; tags give direction and shape of the fitted curve or compound fluorescence and quenching.
row,Structure (SMILES),Potency
1,COc1ccc(OC(F)(F)F)cc1CN[C@H]1CCCN[C@H]1c1ccccc1,inactive
2,CCCCCCCCCCCCCCCC[N+](C)(C)Cc1ccccc1,inactive
3,Cc1cn([C@H]2C=C[C@@H](CO)O2)c(=O)[nH]c1=O,inactive
4,C=C1CC[C@H](O)C/C1=C\C=C1/CCC[C@]2(C)[C@@H]([C@H](C)CCCC(C)C)CC[C@@H]12,inactive
5,Oc1ccccc1,inactive
6,O=C1NS(=O)(=O)c2ccccc21,inactive
7,CCCCC(CC)C(=O)O (stereo not given),inactive
8,F[B-](F)(F)F,inactive
9,CCOc1ccc(NC(C)=O)cc1,inactive
10,O=CC(=O)c1ccccc1,inactive
11,CC(C)C(=O)Nc1ccc([N+](=O)[O-])c(C(F)(F)F)c1,inactive
12,CCCc1cc(=O)[nH]c(=S)[nH]1,inactive
13,O=C(Nc1ncc([N+](=O)[O-])s1)c1cccs1,inactive
14,COc1ccc(C(Cl)=C(c2ccc(OC)cc2)c2ccc(OC)cc2)cc1,inactive
15,O=C(O)c1ccccc1,inactive
16,C[C@](N)(Cc1ccc(O)c(O)c1)C(=O)O,inactive
17,Cc1cc(=O)oc2cc(O)ccc12,10 µM [fluorescent] (active) and 39.8 µM [fluorescent] (active)
18,NS(=O)(=O)c1cc2c(cc1Cl)NCNS2(=O)=O,inactive
19,Cc1cc(C)nc(NS(=O)(=O)c2ccc(N)cc2)n1,inactive
20,OC[C@H]1O[C@H](O[C@]2(CCl)O[C@H](CCl)[C@@H](O)[C@@H]2O)[C@H](O)[C@@H](O)[C@H]1Cl,inactive

row,Structure (SMILES),Potency
1,CN[C@H]1CC[C@@H](c2ccc(Cl)c(Cl)c2)c2ccccc21,inactive
2,CCCCCCCCCCCC[N+](C)(C)Cc1ccccc1,inactive
3,CS(=O)(=O)OCCCCOS(C)(=O)=O,inactive
4,O=C1O[C@H]([C@@H](O)CO)C(O)=C1O,inactive
5,O=C1c2c(O)cccc2Cc2cccc(O)c21,inactive
6,CN1[C@@H]2CC(OC(=O)[C@H](CO)c3ccccc3)C[C@H]1[C@@H]1O[C@@H]12 (stereo not given in full),inactive
7,O=C1NC(=O)C(c2ccccc2)(c2ccccc2)N1,inactive
8,CN(C)CCOC(c1ccccc1)c1ccccc1,inactive
9,O=c1[nH]cc(F)c(=O)[nH]1,inactive
10,Cc1cccc(C)c1,inactive
11,Nc1ccc([N+](=O)[O-])cc1O,inactive
12,Cc1ccc(S(=O)(=O)O)cc1,inactive
13,O=S1(=O)OC(c2ccc(O)cc2)(c2ccc(O)cc2)c2ccccc21,inactive
14,CN(C)C(=S)SC(=S)N(C)C,inactive
15,CCN(CC)C(=O)c1cccc(C)c1,inactive
16,CCCCNC(=O)NS(=O)(=O)c1ccc(C)cc1,inactive
17,C/C=C/C=C/C(=O)O,inactive
18,C1CCC(C(CC2CCCCN2)C2CCCCC2)CC1 (stereo not given),inactive
19,CN(C)C(=O)Nc1ccc(Cl)c(Cl)c1,inactive
20,CCCCOC(=O)c1ccc(O)cc1,inactive
